In the supplement of paper PMC10849652:
Of roughly 8,800 targets only a part is listed; those with a hit were picked by preference. About 0.5% of all pairs of compound and target were hits.

What follows are targets tested with C1=CC=C2C(=C1)C3=NNC4=CC=CC(=C43)C2=O (assay: log2 fold change, soluble protein after heating vs DMSO (PISA); higher = thermal stabilisation; K562 lysate, 10 uM; active = over 0.2 and 3.5 SD of the protein, either way, in both replicates (recomputed)).
Summary of the method: (§1)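 Dounce homogenisation of K562 pellets in PBS pH 7.4 with 1 mM MgCl2 produced a crude extract, used at 1 mg/mL protein. Exposure to 10 μM compound lasted 30 min, and aliquots were then heated for 3 min across 48°C-58°C, pooled and brought to 0.5% NP-40 at 4°C. The supernatant after 21,000xg for 90 min was quantified by TMTpro 16plex LC-MS/MS with channel sums equalised. Duplicate values are given as log-two fold change in thermal stability relative to solvent controls.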

Chain of UniProt Q96RT8 (Q96RT8 whole entry, looked up): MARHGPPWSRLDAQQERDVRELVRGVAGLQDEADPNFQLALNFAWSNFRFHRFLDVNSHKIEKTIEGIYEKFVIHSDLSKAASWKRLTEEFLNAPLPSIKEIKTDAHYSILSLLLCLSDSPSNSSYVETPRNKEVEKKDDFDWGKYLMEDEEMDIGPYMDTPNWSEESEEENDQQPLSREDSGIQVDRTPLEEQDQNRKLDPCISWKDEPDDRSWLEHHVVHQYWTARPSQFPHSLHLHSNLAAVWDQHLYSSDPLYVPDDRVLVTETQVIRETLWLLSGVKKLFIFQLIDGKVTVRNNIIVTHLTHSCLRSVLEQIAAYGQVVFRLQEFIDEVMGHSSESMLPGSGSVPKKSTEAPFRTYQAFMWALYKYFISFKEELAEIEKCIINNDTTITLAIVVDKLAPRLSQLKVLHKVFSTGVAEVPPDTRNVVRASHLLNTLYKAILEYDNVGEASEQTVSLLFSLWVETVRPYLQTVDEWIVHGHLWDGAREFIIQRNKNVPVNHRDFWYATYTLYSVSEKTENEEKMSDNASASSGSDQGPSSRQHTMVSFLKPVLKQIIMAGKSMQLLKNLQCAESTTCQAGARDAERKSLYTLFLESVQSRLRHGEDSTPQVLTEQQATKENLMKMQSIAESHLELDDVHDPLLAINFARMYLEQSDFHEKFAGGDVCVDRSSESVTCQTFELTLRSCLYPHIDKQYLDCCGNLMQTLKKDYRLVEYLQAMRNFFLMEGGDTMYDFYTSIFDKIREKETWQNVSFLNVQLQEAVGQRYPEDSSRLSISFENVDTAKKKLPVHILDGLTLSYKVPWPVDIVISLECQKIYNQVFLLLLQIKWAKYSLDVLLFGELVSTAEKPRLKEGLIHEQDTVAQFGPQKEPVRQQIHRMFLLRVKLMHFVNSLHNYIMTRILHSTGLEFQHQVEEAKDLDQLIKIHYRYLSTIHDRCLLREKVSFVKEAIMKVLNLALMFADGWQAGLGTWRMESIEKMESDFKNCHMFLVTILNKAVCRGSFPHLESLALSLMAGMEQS
Chain of UniProt Q9H5L6 (Q9H5L6 whole entry, looked up): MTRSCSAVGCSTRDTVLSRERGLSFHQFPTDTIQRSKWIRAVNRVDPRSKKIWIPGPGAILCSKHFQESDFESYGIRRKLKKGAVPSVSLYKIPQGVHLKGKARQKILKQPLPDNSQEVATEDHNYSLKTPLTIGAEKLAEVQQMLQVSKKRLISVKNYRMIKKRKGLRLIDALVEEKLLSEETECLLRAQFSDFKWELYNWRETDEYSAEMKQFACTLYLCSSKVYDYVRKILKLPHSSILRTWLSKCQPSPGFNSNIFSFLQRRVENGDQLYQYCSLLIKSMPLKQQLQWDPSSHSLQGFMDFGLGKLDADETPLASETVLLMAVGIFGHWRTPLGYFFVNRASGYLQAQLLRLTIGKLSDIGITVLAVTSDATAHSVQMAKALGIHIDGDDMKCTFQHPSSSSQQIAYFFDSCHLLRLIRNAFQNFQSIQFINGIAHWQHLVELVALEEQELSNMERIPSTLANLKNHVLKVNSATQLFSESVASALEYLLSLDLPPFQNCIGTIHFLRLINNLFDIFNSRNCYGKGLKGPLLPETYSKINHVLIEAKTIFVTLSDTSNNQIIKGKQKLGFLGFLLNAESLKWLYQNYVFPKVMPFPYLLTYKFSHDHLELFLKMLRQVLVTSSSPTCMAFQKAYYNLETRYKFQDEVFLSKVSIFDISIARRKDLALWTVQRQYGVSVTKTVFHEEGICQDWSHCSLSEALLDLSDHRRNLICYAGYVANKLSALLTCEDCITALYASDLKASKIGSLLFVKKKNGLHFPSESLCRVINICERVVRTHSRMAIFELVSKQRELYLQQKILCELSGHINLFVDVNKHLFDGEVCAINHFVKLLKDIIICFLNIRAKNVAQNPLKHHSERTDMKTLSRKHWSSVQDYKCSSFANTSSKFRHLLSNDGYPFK
Chain of UniProt Q9NPG3 (Q9NPG3 whole entry, looked up): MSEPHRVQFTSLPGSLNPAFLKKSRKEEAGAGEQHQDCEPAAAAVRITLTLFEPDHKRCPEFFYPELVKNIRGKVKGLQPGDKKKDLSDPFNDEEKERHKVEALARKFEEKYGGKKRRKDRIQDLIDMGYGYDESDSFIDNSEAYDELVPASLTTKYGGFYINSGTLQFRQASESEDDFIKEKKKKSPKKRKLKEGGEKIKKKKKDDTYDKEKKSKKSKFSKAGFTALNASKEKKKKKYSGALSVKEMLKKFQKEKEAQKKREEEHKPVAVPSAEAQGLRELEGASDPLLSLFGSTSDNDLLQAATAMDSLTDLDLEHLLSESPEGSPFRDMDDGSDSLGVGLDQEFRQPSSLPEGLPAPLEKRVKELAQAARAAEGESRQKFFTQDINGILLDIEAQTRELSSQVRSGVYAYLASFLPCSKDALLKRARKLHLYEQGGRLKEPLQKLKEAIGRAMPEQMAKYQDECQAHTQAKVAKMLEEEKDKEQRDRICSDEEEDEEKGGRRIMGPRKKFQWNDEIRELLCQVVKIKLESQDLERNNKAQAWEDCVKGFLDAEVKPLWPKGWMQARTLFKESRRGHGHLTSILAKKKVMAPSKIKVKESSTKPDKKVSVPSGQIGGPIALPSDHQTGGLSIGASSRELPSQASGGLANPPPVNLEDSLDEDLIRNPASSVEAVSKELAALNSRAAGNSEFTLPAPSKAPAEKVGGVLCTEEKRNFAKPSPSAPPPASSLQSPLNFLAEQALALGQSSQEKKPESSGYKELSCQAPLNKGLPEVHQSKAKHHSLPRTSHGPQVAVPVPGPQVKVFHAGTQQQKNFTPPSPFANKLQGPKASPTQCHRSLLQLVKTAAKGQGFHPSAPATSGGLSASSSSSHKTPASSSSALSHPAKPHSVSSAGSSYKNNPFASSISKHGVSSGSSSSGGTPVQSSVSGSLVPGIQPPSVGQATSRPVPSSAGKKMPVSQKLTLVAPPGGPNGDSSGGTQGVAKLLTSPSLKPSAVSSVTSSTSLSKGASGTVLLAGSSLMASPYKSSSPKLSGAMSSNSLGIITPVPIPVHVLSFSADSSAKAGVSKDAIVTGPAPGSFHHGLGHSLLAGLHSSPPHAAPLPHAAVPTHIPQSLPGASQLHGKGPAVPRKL
Chain of UniProt P06753 (P06753 whole entry, looked up): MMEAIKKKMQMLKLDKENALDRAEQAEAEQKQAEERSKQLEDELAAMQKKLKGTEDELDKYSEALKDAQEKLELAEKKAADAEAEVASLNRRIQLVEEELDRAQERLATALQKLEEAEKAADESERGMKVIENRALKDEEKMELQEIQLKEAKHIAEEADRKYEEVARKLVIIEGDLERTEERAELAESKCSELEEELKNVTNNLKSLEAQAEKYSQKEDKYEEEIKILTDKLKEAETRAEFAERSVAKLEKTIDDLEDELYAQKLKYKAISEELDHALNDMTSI
Chain of UniProt O60637 (O60637 whole entry, looked up): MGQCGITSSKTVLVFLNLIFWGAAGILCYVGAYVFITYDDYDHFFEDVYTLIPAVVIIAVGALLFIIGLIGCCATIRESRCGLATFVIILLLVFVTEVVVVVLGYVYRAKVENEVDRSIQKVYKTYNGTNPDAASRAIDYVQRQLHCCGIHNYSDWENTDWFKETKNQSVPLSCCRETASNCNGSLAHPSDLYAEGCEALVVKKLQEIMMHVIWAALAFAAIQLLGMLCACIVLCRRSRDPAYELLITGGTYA
Chain of UniProt Q6Q0C0 (Q6Q0C0 whole entry, looked up): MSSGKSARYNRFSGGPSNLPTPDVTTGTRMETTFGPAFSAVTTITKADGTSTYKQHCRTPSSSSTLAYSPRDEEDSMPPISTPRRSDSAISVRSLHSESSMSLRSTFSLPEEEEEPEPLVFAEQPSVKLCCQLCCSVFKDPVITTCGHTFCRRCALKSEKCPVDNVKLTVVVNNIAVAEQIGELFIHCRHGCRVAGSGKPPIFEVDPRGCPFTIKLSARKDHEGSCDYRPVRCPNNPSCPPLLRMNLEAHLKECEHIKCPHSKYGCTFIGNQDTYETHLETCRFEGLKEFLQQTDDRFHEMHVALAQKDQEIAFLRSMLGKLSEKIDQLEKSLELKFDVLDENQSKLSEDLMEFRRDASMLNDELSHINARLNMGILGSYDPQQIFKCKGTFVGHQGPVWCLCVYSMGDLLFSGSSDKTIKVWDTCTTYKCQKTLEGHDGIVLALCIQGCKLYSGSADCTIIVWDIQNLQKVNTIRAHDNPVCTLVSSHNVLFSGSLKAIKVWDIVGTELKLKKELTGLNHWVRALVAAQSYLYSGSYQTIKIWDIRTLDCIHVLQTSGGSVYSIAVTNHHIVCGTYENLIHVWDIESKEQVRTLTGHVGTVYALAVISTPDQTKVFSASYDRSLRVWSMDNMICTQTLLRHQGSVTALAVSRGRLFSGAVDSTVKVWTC
Chain of UniProt P42167 (P42167 whole entry, looked up): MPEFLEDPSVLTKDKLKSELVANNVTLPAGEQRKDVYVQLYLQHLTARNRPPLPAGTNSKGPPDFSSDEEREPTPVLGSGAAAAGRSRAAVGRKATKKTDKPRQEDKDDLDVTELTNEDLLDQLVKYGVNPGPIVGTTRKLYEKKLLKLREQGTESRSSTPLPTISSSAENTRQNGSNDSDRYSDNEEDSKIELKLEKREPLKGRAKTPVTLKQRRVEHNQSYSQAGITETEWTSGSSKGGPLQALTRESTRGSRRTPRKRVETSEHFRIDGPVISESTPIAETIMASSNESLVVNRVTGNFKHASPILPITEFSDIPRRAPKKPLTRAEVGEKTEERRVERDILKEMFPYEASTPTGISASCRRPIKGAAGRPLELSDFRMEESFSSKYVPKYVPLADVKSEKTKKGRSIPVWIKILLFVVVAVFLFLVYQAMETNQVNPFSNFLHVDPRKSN
Chain of UniProt Q9BRN9 (Q9BRN9 whole entry, looked up): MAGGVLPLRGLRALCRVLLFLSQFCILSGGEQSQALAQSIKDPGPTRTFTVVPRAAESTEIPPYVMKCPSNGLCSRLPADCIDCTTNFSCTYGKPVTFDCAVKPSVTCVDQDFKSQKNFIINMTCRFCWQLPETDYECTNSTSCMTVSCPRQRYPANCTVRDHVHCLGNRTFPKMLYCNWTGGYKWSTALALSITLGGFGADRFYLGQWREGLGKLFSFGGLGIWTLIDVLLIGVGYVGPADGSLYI
Chain of UniProt P62328 (P62328 whole entry, looked up): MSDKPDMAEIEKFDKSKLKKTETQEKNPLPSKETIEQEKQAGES

log2 fold change, inactive:
TPM3 isoform 3 (UniProt P06753) 0.08
TCF3 (UniProt X6REB3) -0.192
UBR4 isoform 4 (UniProt Q5T4S7) 0.016
TRAF7 (UniProt Q6Q0C0) -0.151
TEC (UniProt P42680) -0.048
TSPAN3 (UniProt O60637) -0.135
TFPI isoform 2 (UniProt P10646) -0.171
UBAP2L (UniProt F8W726) 0.168
TRIM3 (UniProt O75382) 0.012
UBN1 (UniProt Q9NPG3) 0.051
TMC1 (UniProt Q8TDI8) -0.071
UCP2 (UniProt P55851) -0.025
TMPO isoform 2 (UniProt P42167) -0.121
TUBGCP5 (UniProt Q96RT8) 0.01
THAP9 (UniProt Q9H5L6) -0.042

Each target was assayed with C1CCN(C1)C(=O)NC2=CC=CC(=C2)NC3=NC=C(C(=N3)NCCC4=CN=CN4)Br in the same assay as above.
Summary of the method: as §1

log2 fold change, inactive:
TMEM132A isoform 2 (UniProt Q24JP5) 0.042
TASP1 (UniProt Q9H6P5) -0.062
TPM3 isoform 3 (UniProt P06753) 0.084
TMEM154 (UniProt Q6P9G4) -0.096
UBR4 isoform 4 (UniProt Q5T4S7) 0.119
TNFAIP3 (UniProt P21580) -0.296
TRAF7 (UniProt Q6Q0C0) -0.05
TEC (UniProt P42680) -0.024
TUBB4A (UniProt P04350) 0.017
TM2D3 (UniProt Q9BRN9) 0.153
TSPAN3 (UniProt O60637) 0.006
TLE3 isoform 5 (UniProt Q04726) -0.068
TCF4 (UniProt P15884) 0.234
TRIM3 (UniProt O75382) 0
TMSB4X (UniProt P62328) 0.018
UBN1 (UniProt Q9NPG3) 0
TEDC1 (UniProt Q86SX3) -0.127
TGFBR1 isoform 2 (UniProt P36897) 0.14
U2AF1L5 (UniProt P0DN76) 0.109
TMC1 (UniProt Q8TDI8) -0.148
TMPO isoform 2 (UniProt P42167) 0.163
TUBGCP5 (UniProt Q96RT8) -0.003
THAP9 (UniProt Q9H5L6) -0.092
